Data from PubChem BioAssay AID504400 (The Scripps Research Institute Molecular Screening Center, 2011).
Unmarked numbers belong to inactive results. How the calls were made is not given here.

System: Rolipram
Test: CYP450 and receptor off-target profile – biochemical, Ricerca HitProfilingScreen, selectivity assay for S1P4 agonist project, late-stage follow-up (AID 504400)
Settings: Ricerca radioligand binding/enzyme panel plus CYP450, at 10 µM, stronger effect = higher value

Clc1ccc(OCCOc2ccc(Br)nc2Br)c(Cl)c1
inhibition: -3%
